Source: PubChem BioAssay (NCATS)
A number with no mark means an inactive call. Records with an inconclusive call do not appear. Calls of active or inactive are those of the source. Unless noted, calls come from the whole dose curve; as a rule, active = well fitted curve in either direction with a large enough effect (not every such curve was filed as active); inconclusive = small, poorly fitted or top-dose-only effect, or another doubt; inactive = flat fitted curve, though single readings scatter.

Key:
[1] = AP1 Signaling Pathway (AID 357); details: ME-180 AP-1-bla reporter, EGF-induced, beta-lactamase ratio, 5 h; note: % is set by controls: 0 for no effect and ±100 for the full control effect
Summary of the method: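 ME-180 cells with beta-lactamase reporter under AP-1 response element, stimulated with EC50 EGF; compounds tested in titration series, 5 h at 37 °C. CCF4 substrate added 2.5 h at room temperature; 460/530 nm emission ratio gave %activity and AC50.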

[2] = target: Cytochrome P450 1A2 (Homo sapiens) (UniProt P05177); test: p450-cyp1a2 (AID 410; calls by dose curve; note: potency is the fitted concentration of half-maximal effect;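 for activity change, negative = inhibition: -100% = full effect of reference inhibitor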); details: recombinant CYP1A2, luciferin-ME demethylation, luminescence; series mostly up to 25.6 µM
Cytochrome P450 1A2 (Homo sapiens), sequence (P05177 whole entry, looked up): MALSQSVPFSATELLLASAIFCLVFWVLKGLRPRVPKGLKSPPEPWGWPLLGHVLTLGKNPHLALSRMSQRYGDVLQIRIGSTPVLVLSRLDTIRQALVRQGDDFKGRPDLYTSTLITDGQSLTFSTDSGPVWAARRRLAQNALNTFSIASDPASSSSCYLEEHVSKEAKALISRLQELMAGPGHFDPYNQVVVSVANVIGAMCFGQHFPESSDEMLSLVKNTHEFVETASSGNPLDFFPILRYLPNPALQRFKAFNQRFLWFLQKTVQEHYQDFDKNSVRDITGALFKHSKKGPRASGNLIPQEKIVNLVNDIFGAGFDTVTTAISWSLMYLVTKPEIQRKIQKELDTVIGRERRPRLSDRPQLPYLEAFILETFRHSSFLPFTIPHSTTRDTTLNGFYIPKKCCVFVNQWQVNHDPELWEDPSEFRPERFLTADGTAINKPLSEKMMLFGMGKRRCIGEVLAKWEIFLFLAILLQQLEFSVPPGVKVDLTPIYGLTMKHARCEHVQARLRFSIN
Summary of the method: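 Inhibition was calculated relative to 57 uM furafylline (full inhibition). The reaction used human CYP1A2 at 20nM with Luciferin-ME at its Km, 100uM, driven by an NADPH-regenerating system for 60 min at room temperature.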

[3] = Stat Signaling Pathway (AID 446); details: ME-180 SIE beta-lactamase reporter, IL-6 stimulated, 5 h;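 note: ME-180 cervical cancer cells given 40 pM IL-6 alongside compound; SIE-controlled beta-lactamase reporter measured as 460/530 nm FRET emission ratio; % is set by controls: 0 for no effect and ±100 for the full control effect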
Summary of the method: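 Reporter line: ME-180 cervical carcinoma, SIE-beta-lactamase. Treatment: compound with 40 pM IL-6, 5 hrs, 37 C, in low-serum OPTI-MEM with 10 mM HEPES pH 7.3. Detection: 460/530 nm fluorescence.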

[4] = target: Glucocorticoid receptor (Homo sapiens) (UniProt P04150); test: GR-GFP Redistribution (AID 450;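 active = compounds whose dose series gives a full or clear partial fitted curve of increased nuclear translocation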; note: potency is the fitted concentration of half-maximal effect); details: U2OS GR-GFP nuclear translocation, laser cytometry, 2 h
Glucocorticoid receptor (Homo sapiens), sequence (P04150 whole entry, looked up, the tested form may be a part): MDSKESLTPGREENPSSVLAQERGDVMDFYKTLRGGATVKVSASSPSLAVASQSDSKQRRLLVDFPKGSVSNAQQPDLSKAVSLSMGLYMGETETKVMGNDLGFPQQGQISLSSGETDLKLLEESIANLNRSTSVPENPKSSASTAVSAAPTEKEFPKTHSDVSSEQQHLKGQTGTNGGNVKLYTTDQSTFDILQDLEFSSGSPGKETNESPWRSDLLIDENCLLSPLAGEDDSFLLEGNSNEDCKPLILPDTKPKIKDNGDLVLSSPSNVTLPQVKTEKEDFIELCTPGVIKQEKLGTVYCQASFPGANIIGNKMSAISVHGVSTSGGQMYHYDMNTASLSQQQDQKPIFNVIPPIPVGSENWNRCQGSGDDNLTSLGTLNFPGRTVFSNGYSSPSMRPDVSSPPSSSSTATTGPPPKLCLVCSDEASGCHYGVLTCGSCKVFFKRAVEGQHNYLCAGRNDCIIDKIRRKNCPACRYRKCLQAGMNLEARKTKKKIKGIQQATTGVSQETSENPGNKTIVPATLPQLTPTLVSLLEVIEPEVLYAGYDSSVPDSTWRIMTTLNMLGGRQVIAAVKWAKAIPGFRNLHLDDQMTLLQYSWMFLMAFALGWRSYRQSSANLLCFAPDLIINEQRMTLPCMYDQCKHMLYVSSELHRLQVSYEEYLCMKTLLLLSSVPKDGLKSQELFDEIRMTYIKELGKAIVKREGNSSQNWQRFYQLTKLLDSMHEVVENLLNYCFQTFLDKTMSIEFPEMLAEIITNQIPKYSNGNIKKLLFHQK

[5] = target: Glucocorticoid receptor (Homo sapiens) (UniProt P04150); test: GR-EFC Redistribution (AID 451; calls by dose curve; note: potency is the fitted concentration of half-maximal effect); details: CHO-K1 GR-EFC translocation, beta-gal luminescence, 2 h
Summary of the method: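 Translocation of GR-ED fusion to nuclear EA restores b-gal, read by luminescence after 1 h room-temperature detection. Engineered CHO-K1 biosensor cells, 1,000/well, exposed 2 h at 37 C to titrations up to 46 uM final.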

[6] = target: Mitogen-activated protein kinase 10 (Mus musculus) (UniProt Q61831); test: JNK3 AlphaScreen Assay (AID 530); details: JNK3 lysate, c-Jun phosphorylation; series mostly up to 25.6 µM;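 note: kinase came from lysate of stimulated human HepG2 cells; signal reports phosphorylation of biotinylated GST-cJun 1-79 at Ser73 with 10 µM ATP; % is set by controls: 0 for no effect and ±100 for the full control effect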
Summary of the method: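 Room-temperature AlphaScreen kinase assay; pre-activated HepG2 lysate as JNK3 source, biotin-GST-cJun(1-79) substrate, 10 uM ATP, compound 15 min preincubation.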

[7] = NFAT Signaling Pathway (AID 444); details: Jurkat NFAT-bla M1, carbachol, beta-lactamase ratio, 5 h;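 note: carbachol stimulus at about its EC50 of 1 µM final; % is set by controls: 0 for no effect and ±100 for the full control effect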
Summary of the method: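 Read-out: CCF4 FRET ratio (460 nm/530 nm) after 1 h RT dye loading, used for %activity and AC50 from titration series. Cells: Jurkat NFAT-β-lactamase/M1 line, treated with compound plus 1 uM carbachol for 5 h, 37 °C.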

[8] = Cell Viability - BJ (AID 421; calls by dose curve;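 note: potency is the fitted concentration of half-maximal effect; cells exposed to compound for 40 hours at 37 °C before readout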); details: BJ fibroblast viability, qHTS
Summary of the method: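 Cytotoxicity as drop in intracellular ATP (CellTiter-Glo, 20 min RT) after 40 hr compound exposure of BJ fibroblasts at 37 °C. Titrations scaled between DMSO and 100 uM tamoxifen, Hill-fitted for AC50.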

[9] = Cell Viability - Jurkat (AID 426;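 active = dose-dependent loss of cell ATP signal giving a full or clear fitted curve, ranked by lower potency value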;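 note: potency is the fitted concentration of half-maximal effect; cells exposed to compound for 40 hours at 37 °C before ATP read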); details: qHTS
Summary of the method: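 Seed 5000 Jurkat E6-1 cells/well; add compound; incubate 40 hr at 37 °C; add CellTiter-Glo; wait 20 min at room temperature; read luminescence. Fit concentration-response with Hill equation for AC50.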

[10] = Cell Viability - Hek293 (AID 427;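 active = compounds whose dose-response curve shows a full or clear partial loss of cell viability, called from curve shape rather than a numeric limit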;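 note: potency is the fitted concentration of half-maximal effect; cells exposed to compound for 40 hours at 37 °C before reading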); details: qHTS
Summary of the method: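 Luminescent ATP content (CellTiter-Glo, 20 min at room temperature) was measured after a 40 hr, 37 °C compound exposure of HEK293 cells. AC50 values came from Hill-equation fits of qHTS concentration-response data normalized to DMSO and 100 uM tamoxifen.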

[11] = Cell Viability - HepG2 (AID 433; calls by dose curve;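 note: potency is the fitted concentration of half-maximal effect; cells exposed to compound for 40 hours; potency for ATP loss meaning cytotoxicity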); details: qHTS
Summary of the method: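 Cytotoxicity read as ATP loss (CellTiter-Glo luminescence) after 40 hr compound exposure of HepG2, 1500 cells/well, 37 °C. AC50 by Hill equation; 0% set by DMSO, 100% inhibition by 100 uM tamoxifen.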

[12] = Cell Viability - N2a (AID 540; active = well fitted curve in the direction sought with a large enough effect; an effect the other way counts as inactive or inconclusive;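 note: potency is the fitted concentration of half-maximal effect; cells exposed to compound for 40 h at 37 °C; nearly all actives have a fitted effect of over 45% in size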); details: N2a mouse neuroblastoma cell viability; activity change, negative = cytotoxicity: at 92.2 µM (top of the series)
Summary of the method: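 First, 1500 N2a cells per well incubate 5 hr at 37 °C; next, compounds are added and incubated 40 hr at 37 °C; finally CellTiter-Glo is added and luminescence read after 20 min, with AC50 derived by Hill modeling.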

[13] = Cell Viability - HUV-EC-C (AID 542; active = well fitted curve in the direction sought with a large enough effect; an effect the other way counts as inactive or inconclusive;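 note: potency is the fitted concentration of half-maximal effect; cells exposed to compound for 40 hours; nearly all actives have a fitted effect of over 35% in size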); details: HUV-EC-C endothelial cell viability, qHTS; series mostly up to 92.2 µM
Summary of the method: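 Decrease in cellular ATP, quantified by luciferase luminescence, reflects toxicity in normal human vascular endothelial HUV-EC-C cells given compound for 40 hr in complete culture medium. Values are AC50s from concentration-response curves.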

[14] = Cell Viability - H-4-II-E (AID 543; active = well fitted curve in the direction sought with a large enough effect; an effect the other way counts as inactive or inconclusive;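 note: potency is the fitted concentration of half-maximal effect; cells exposed to compound for 40 hours; nearly all actives have a fitted effect of over 35% in size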); details: H-4-II-E rat hepatoma viability; series mostly up to 92.2 µM
Summary of the method: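 Here, cytotoxicity is measured in the rat hepatoma line H-4-II-E as loss of intracellular ATP after 40 hr compound treatment, detected by luciferase luminescence.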

CC(=O)N(O)CCCCCNC(=O)CCC(=O)N(O)CCCCCNC(=O)CCC(=O)N(O)CCCCCN
activity change, negative = inhibition ([1]; at 17.2 µM (top of the series)): -6.04% | Potency [2]: inactive | activity, negative = inhibition ([3]; at 17.2 µM (top of the series)): 10.3% | Potency [4]: > 20.6 µM | Potency [5]: > 20.6 µM | outcome [6]: inactive

CCN(CCCCOC(=O)c1ccc(OC)c(OC)c1)C(C)Cc1ccc(OC)cc1 (stereo not drawn)
activity change, negative = inhibition ([1]; at 17.2 µM (top of the series)): -6.87% | activity change, negative = inhibition ([7]; at 17.2 µM (top of the series)): -93.3% (active) | activity, negative = inhibition ([3]; at 17.2 µM (top of the series)): 1.95% | Potency [4]: > 20.6 µM

CC(=O)OCC(=O)[C@@]1(OC(C)=O)[C@@H](C)C[C@H]2[C@@H]3C[C@H](F)C4=CC(=O)C=C[C@]4(C)[C@@]3(F)[C@@H](O)C[C@@]21C
activity change, negative = inhibition ([1]; at 17.2 µM (top of the series)): -3.12% | activity change, negative = inhibition ([7]; at 17.2 µM (top of the series)): 17.4% | activity, negative = inhibition ([3]; at 17.2 µM (top of the series)): 0.432% | Potency [4]: 0.000878 µM (active)

COc1cc(NS(C)(=O)=O)ccc1Nc1c2ccccc2nc2ccccc12
activity change, negative = inhibition ([1]; at 38 µM (top of the series)): -9.96% | Potency [2]: 7.94 µM (active) | Potency [4]: > 46 µM | Potency [5]: > 46 µM

CCC(C(=O)OCCN(CC)CC)c1ccccc1 (stereo not drawn)
activity change, negative = inhibition ([1]; at 17.2 µM (top of the series)): 1.42% | activity change, negative = inhibition ([7]; at 17.2 µM (top of the series)): -83.4% (active) | activity, negative = inhibition ([3]; at 17.2 µM (top of the series)): 2.13% | Potency [4]: > 20.6 µM

CN1CCC[C@@H]1c1cccnc1
activity change, negative = inhibition ([1]; at 38 µM (top of the series)): 12.2% | activity change, negative = inhibition ([7]; at 38 µM (top of the series)): -1.61% | activity, negative = inhibition ([3]; at 38 µM (top of the series)): -4.46%

CC(O)(P(=O)(O)O)P(=O)(O)O
activity change, negative = inhibition ([1]; at 17.2 µM (top of the series)): -1.23% | Potency [2]: inactive | activity change, negative = inhibition ([7]; at 17.2 µM (top of the series)): -2.6% | activity, negative = inhibition ([3]; at 17.2 µM (top of the series)): 3.57% | outcome [6]: inactive

C[C@H](CCC(=O)O)[C@H]1CC[C@H]2[C@@H]3C(=O)C[C@@H]4CC(=O)CC[C@]4(C)[C@H]3CC(=O)[C@]12C
activity change, negative = inhibition ([1]; at 17.2 µM (top of the series)): 8.36% | activity change, negative = inhibition ([7]; at 17.2 µM (top of the series)): 13.3% | activity, negative = inhibition ([3]; at 17.2 µM (top of the series)): 1.08% | Potency [4]: > 20.6 µM

C[C@H]1C[C@H]2[C@@H]3CCC4=CC(=O)C=C[C@]4(C)[C@@]3(Cl)[C@@H](O)C[C@]2(C)[C@@]1(O)C(=O)CO
activity change, negative = inhibition ([1]; at 17.2 µM (top of the series)): -9.37% | activity change, negative = inhibition ([7]; at 17.2 µM (top of the series)): -6.95% | activity, negative = inhibition ([3]; at 17.2 µM (top of the series)): -1.29%

CC(C)N=C(N)/N=C(\N)Nc1ccc(Cl)cc1
activity change, negative = inhibition ([1]; at 17.2 µM (top of the series)): -0.245% | activity change, negative = inhibition ([7]; at 17.2 µM (top of the series)): -11% | activity, negative = inhibition ([3]; at 17.2 µM (top of the series)): -2.15% | Potency [4]: > 20.6 µM | Potency [5]: > 20.6 µM | outcome [6]: inactive

C[C@]12CC[C@H]3[C@@H](CCC4=CC(=O)CC[C@@]43C)[C@@H]1CC[C@@H]2C(=O)CO
activity change, negative = inhibition ([1]; at 17.2 µM (top of the series)): 12.4% | activity change, negative = inhibition ([7]; at 17.2 µM (top of the series)): -13.6% | activity, negative = inhibition ([3]; at 17.2 µM (top of the series)): 1.53% | Potency [4]: 0.0356 µM (active)

CC(CCc1ccccc1)NCC(O)c1ccc(O)c(C(N)=O)c1 (stereo not drawn)
activity change, negative = inhibition ([1]; at 17.2 µM (top of the series)): 5.69% | activity change, negative = inhibition ([7]; at 17.2 µM (top of the series)): 9.12% | activity, negative = inhibition ([3]; at 17.2 µM (top of the series)): 9.7% | Potency [4]: > 20.6 µM

O=C(COc1ccc(Cl)cc1)N1CCN(Cc2ccc3c(c2)OCO3)CC1
activity change, negative = inhibition ([1]; at 17.2 µM (top of the series)): -14.6% | Potency [2]: 5.01 µM (active) | activity change, negative = inhibition ([7]; at 17.2 µM (top of the series)): 15.3% | activity, negative = inhibition ([3]; at 17.2 µM (top of the series)): 1.26% | outcome [6]: inactive

Oc1c(Cl)cc(Cl)cc1Sc1cc(Cl)cc(Cl)c1O
activity change, negative = inhibition ([1]; at 17.2 µM (top of the series)): -12.3% | Potency [8]: > 92 µM | Potency [9]: 47.8 µM (active) | Potency [10]: 36.2 µM (active) | Potency [11]: 27.9 µM (active) | activity change, negative = inhibition ([7]; at 17.2 µM (top of the series)): -126% (active) | activity, negative = inhibition ([3]; at 17.2 µM (top of the series)): -99.1% (active) | Potency [4]: > 20.6 µM | outcome [6]: inactive | Potency [12]: 31.6 µM (active) | Potency [13]: 20 µM (active) | Potency [14]: 31.6 µM (active)
